Rows were chosen to be rich in hits. Some 3.5% of all compounds tested hit in one or more screens of this group.
Bead autofluor: compound fluorescence in toxin protease inhibitor counterscreen; fluorescence intensity (test concentration not listed); actives 3.1% (n = 360,000); AID 624483; compound autofluorescence counterscreen, microsphere flow cytometry; active compounds read high; in the data active = fluorescence intensity above about 16000; inconclusive = no clear call, values can overlap the other calls
BoNT F protease: blocks Botulinum neurotoxin F light chain protease | Multiplex microsphere protease cleavage assay, flow cytometry | inhibition, % at 10 µM | actives 0.22% (n = 360,000) | AID 588497; in the data active = inhibition above about 35%, passing the limit was not always enough; inconclusive = no clear call, values can overlap the other calls
BoNT A protease: blocks Botulinum neurotoxin A light chain protease; multiplex microsphere protease substrate cleavage, flow cytometry; inhibition, % at 10 µM; actives 0.17% (n = 360,000); AID 588499
Anthrax LF prot: inhibitors of Bacillus anthracis lethal factor protease | P15917 | multiplex microsphere protease cleavage assay, LF | inhibition, % at 10 µM | actives 0.12% (n = 360,000)
A number is an active result; – = inactive; ? = inconclusive. Rule as the data show it, unless noted: active = inhibition above about 30%; inconclusive = no clear call, values can overlap the other calls; inactive = below that.

SMILES	Bead autofluor	BoNT F protease	BoNT A protease	Anthrax LF prot
Cc1ccc(C(=O)NCCC(=O)N2CCCC2)cc1	–	–	–	–
Cc1ccc(-n2c(SCC(=O)NCc3ccco3)nnc2-c2cccnc2)c(C)c1	22964	–	–	–
CCN(CC)CCCN(Cc1cc2cc(OC)c(OC)cc2[nH]c1=O)C(=O)Nc1ccccc1	22160	–	–	–
C=CCn1c(SCC(=O)Nc2cccc3ccccc23)nnc1-c1cnccn1	16132	–	–	–
CN(C(=O)COC(=O)C1CCN(S(=O)(=O)c2c(Cl)cccc2Cl)CC1)C1CCS(=O)(=O)C1 (stereo unspecified)	?	–	–	–
CCOC(=O)c1sc(NS(=O)(=O)c2ccccc2Cl)nc1C	26130	–	–	–
CC12CN3CC(C)(CN(C1)C3c1ccccc1)C2O (stereo unspecified)	–	–	–	–
CC(C)C[C@@H]1CC2=C(C(=O)OC(C)(C)O2)[C@H](CCc2ccccc2)O1	–	–	–	–
C=CCOC(=O)C1=C(C)N=C2SCCC(=O)N2C1c1ccc(OC(=O)c2ccco2)cc1 (stereo unspecified)	23769	–	–	–
Cc1ccc(S(=O)(=O)CC(CN2CCOCC2)N2CCOCC2)cc1 (stereo unspecified)	–	–	–	–
Cc1ccc(S(=O)(=O)N2CCCCC2)cc1C(=O)N(CCc1ccccc1)Cc1ccccc1	–	–	–	–
Cn1nnc(-c2ccc(OCc3ccccc3F)cc2)n1	23800	–	–	–
COc1cc(NC(=O)CN2C(=O)COc3ccc(S(=O)(=O)N4CCCC4)cc32)cc(OC)c1	–	–	–	–
Cc1nc(NCCN2CCOCC2)c2nnn(Cc3ccccc3Cl)c2n1	–	–	–	–
O=C(NCc1nc2ccccc2[nH]1)c1cccc(S(=O)(=O)N2CCOCC2)c1	22223	–	–	–
CCc1cccc(NC(=O)Cn2cccc2)c1	23986	–	–	–
Cc1ccc(C(=O)Nc2ccc(NC(=O)c3ccccc3Cl)c(C)c2)cc1	–	–	–	–
CCC1Oc2ccc(C)cc2N(CC(=O)NCc2cc(OC)ccc2OC)C1=O (stereo unspecified)	–	–	–	–
Clc1ccsc1-c1ccnc(-n2cccc2)n1	–	–	–	–
Cc1cc(C(C)(C)C)nc2[nH]n(-c3ccccc3)c(=O)c12	20895	–	–	–
Cc1ccc(/C=c2/sc3nnc(-c4ccccc4Cl)n3c2=O)o1	16190	–	–	–
CC(CN1CCOCC1)OC(=O)/C=C/c1ccccc1 (stereo unspecified)	–	–	–	–
CCOC(=O)C1CCN(C(=O)c2cccc(NC(=O)C(CC)CC)c2)CC1	–	–	–	–
COc1ccc(N(CC(=O)NCc2ccco2)S(=O)(=O)c2ccc(OC)c(OC)c2)cc1	22427	–	?	–
N#C/C(=C1\CCCN1)c1nc2ccccc2c(=O)[nH]1	–	–	–	–
SMILES	Bead autofluor	BoNT F protease	BoNT A protease	Anthrax LF prot
O=C(OCc1ccccc1)C1CCCN1C(=O)c1ccccc1[N+](=O)[O-] (stereo unspecified)	20292	–	?	–
CC(=O)N1CCc2[nH]c3ccc(C)cc3c2C1	–	?	–	–
Cc1ccc(C(=O)Nc2ncc(Cc3ccccc3)s2)o1	24322	–	–	–
CC1CCC(NC(=O)C2c3ccccc3C(=O)N2CCCN2CCOCC2)CC1 (stereo unspecified)	24072	–	?	–
Cc1c(NC(=O)c2ccccc2F)c(=O)n(-c2ccccc2)n1C	16314	–	?	–
O=Cc1ccc(-c2ccccc2C(=O)O)o1	–	–	–	–
Cc1ncoc1C(=O)Nc1cccc(Cl)c1	16565	–	–	–
CCCN(c1ccc(OCC)cc1)S(=O)(=O)c1ccc2c(c1)CCN2C(=O)CCC(=O)O	–	–	–	–
Cc1ccc(NC(=O)c2cc(S(=O)(=O)NCC3CCCO3)ccc2F)cc1 (stereo unspecified)	–	–	–	–
CCN(CC)c1ccc(/C=N/Nc2cccc(C)c2)c(O)c1	–	–	–	–
COc1cccc2cc(C(=O)N3CCCCC3C)c(=O)oc12 (stereo unspecified)	–	–	–	–
COc1ccc(Cn2c(=O)oc3ccc(C)cc32)cc1OC	22068	–	–	–
CCNC(=O)CC1C(=O)N(c2ccccc2)C(=O)N1CCc1ccc(OC)c(OC)c1 (stereo unspecified)	22965	–	?	–
O=C(OCC(F)(F)C(F)F)c1ccccc1C(=O)Oc1ccc(F)cc1F	20051	–	?	–
Cc1nn(CC#N)c(=O)n1-c1ccccc1	–	–	–	–
Cc1ccc(-c2nnn(CC(=O)N(c3ccccc3F)C(C(=O)NCC3CCCO3)c3c[nH]c4ccccc34)n2)cc1 (stereo unspecified)	16194	–	–	–
Cc1ccsc1CNn1cnnc1SCc1ccc(Cl)cc1	23748	–	–	–
COc1ccc(N2C(=O)CC(N3CCC(c4nc5ccccc5[nH]4)CC3)C2=O)cc1 (stereo unspecified)	22767	–	?	–
Cc1c(NS(=O)(=O)c2ccccc2)c(=O)n(-c2ccccc2)n1C	–	–	–	–
C=CCNC(=O)c1ccc(-c2nc(-c3ccc(Cl)c(Cl)c3)cs2)cc1	22537	–	?	–
COc1ccc(CCNC2CC(=O)N(CCc3ccccc3)C2=O)cc1OC (stereo unspecified)	–	–	–	–
CCCn1nc(NC(=O)C2CCCO2)c2cc3cc(C)ccc3nc21 (stereo unspecified)	21148	–	–	–
COc1cccc(CNC(=O)[C@@H]2CCCN2C(=O)[C@H]2CCCCN2C(=O)c2cccc(OC)c2)c1	–	–	–	–
Cc1cc(C(F)(F)F)c(C#N)c(SCC(=O)NC(C)(C)C)n1	25162	–	–	–
CCc1nnc(NC(=O)c2ccc(COc3ccc(C)cc3)o2)s1	23447	–	–	–
SMILES	Bead autofluor	BoNT F protease	BoNT A protease	Anthrax LF prot
O=C(CSc1nc(-c2ccccc2)c(-c2ccccc2)o1)Nc1nnc(-c2ccccc2)s1	22803	–	–	–
CC(C)(C)S(=O)N1Cc2cc(C(=O)NCC(F)(F)F)nc(-c3cccc(-c4cccc(F)c4)c3)c2[C@@H]1CCO (stereo partly specified)	–	–	–	–
CC1CCN(C(=O)c2ccccc2NC(=O)Nc2ccccc2)CC1	–	–	–	–
CCCCC[C@@H](C)N1C[C@H](COCc2ccccc2)Oc2cc(N3CC[C@H](N(C)C)C3)ccc2S1(=O)=O	–	–	–	–
CCOC(=O)c1[nH]c(C)c(C(=O)OCC(=O)N(Cc2ccccc2)C(C)C)c1C	–	–	–	–
Cc1ccc(P(=O)(CO)c2ccc(C)cc2)cc1	16417	–	–	–
Cc1cc(C)c(C)c(OCCCCn2cnc3ccccc3c2=O)c1	23324	–	–	–
CN(C)CC1(c2ccccc2)CCCC1	17486	–	–	–
CC(C)Oc1cc(F)ccc1-c1cc(C(=O)Nc2cccc(C(F)(F)F)c2)[nH]n1	–	–	–	–
CCOC(=O)c1oc2ccccc2c1NC(=O)c1cccc(OC)c1	22777	–	–	–
CCCn1nc(NC(=O)c2cccs2)c2cc3ccccc3nc21	23719	–	–	–
COc1ccc(-c2coc3c(C(=O)NCC(C)C)cccc23)c(C)c1	–	–	–	–
CCOC(=O)N1CCC(Nc2nc(OC)nc(OC)n2)CC1	22300	–	?	–
CCCNC(=O)C1(C)CCCN(C(=O)/C=C/c2ccccc2)C1 (stereo unspecified)	–	–	–	–
CCOC(=O)Cc1csc(NC(=O)C2C3C=CC(C3)C2C(=O)O)n1 (stereo unspecified)	–	–	–	–

Assay outcomes as filed in PubChem.
